Screening data from PubChem.
Rows were chosen to be rich in hits. Some 3.3% of all compounds tested hit in one or more screens of this group.
Tau ThT inhib – blocks human tau fibril formation measured by thioflavin T. P10636. recombinant tau K18 P301L, heparin-induced fibrillization, ThT fluorescence. Potency, µM (titrated, usually from 57.4 µM), without a hit: at the top dose activity, negative = inhibition, actives largely listed as inhibitors. actives 2.1% (n = 270,000); also: nearly all actives have a fitted effect of over 55% in size
Target sequence (P10636 561-689 P618L limits assumed): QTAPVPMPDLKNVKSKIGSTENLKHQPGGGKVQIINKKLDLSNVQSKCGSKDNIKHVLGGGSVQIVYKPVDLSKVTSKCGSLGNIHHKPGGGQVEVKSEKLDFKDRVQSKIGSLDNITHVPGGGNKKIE
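Recombinant human tau K18 fragment […] carrying P301L, 15 uM unlabeled plus 0.24 uM Alexa 594-labeled, was fibrillized with 20 uM heparin in 100 mM sodium acetate pH 7 for 6 hr at 37 C; 30 uM ThT fluorescence read after 1 hr.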
Tau fluor cs – counter-screen for tau fibril formation inhibitors. tau K18 P301L (four-repeat tau fragment) Alexa594 fluorescence, heparin fibrillization. Potency, µM (series often up to 57.7 µM), for inactives: at the highest dose activity change, negative = decrease. actives 0.93% (n = 280,000). AID 1463; also: nearly all actives have a fitted effect of over 55% in size
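Human K18 P301L tau (15 uM unlabeled plus 0.24 uM Alexa 594-labeled, final) in 100 mM sodium acetate pH 7 was mixed with compound and 20 uM heparin and incubated 6 hr at 37 C.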
NPSR antagonist – antagonists of human neuropeptide S receptor cAMP signaling | CHO-NPSR cells, cAMP TR-FRET, antagonist mode | AID 1461 | Q6W5P4 | Potency, µM (highest dose often 38.3 µM), for the others: at the top dose activity change, negative = inhibition, actives largely listed as inhibitors | actives 1% (n = 220,000); also: nearly all actives have a fitted effect of over 50% in size
Target sequence (Q6W5P4 whole entry, looked up): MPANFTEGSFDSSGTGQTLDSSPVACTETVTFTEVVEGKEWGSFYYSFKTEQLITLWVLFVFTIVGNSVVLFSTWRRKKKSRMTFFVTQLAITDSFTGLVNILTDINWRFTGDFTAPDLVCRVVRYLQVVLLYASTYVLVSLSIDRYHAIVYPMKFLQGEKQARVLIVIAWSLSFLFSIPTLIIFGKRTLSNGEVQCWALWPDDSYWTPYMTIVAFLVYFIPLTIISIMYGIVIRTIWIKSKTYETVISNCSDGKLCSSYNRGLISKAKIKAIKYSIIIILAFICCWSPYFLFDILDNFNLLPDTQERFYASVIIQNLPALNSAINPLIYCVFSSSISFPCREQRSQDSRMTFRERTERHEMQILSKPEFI
KinaseGlo FLuc – counter-screen: inhibitors of Kinase-Glo firefly luciferase; Potency, µM (doses to about 38.3 µM), without a hit: at the top dose activity change, negative = inhibition, most hits filed as inhibitors; Kinase-Glo luciferase, ATP luminescence, 8 min; actives 0.28% (n = 200,000); Q27757; also: nearly all actives have a fitted effect of over 60% in size
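Light output from Kinase-Glo luciferase with luciferin and 10 uM ATP in 50 mM imidazole pH 7.2, KCl, MgCl2, Tween 20, BSA; compound pin-delivered, 8-min ambient incubation, then luminescence read.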
Tau fibril FP – inhibitors of human tau fibril formation | K18 P301L tau heparin fibrillization, Alexa594 FP, 6 h | actives 0.39% (n = 280,000) | Potency, µM (top dose mostly 57.7 µM), for the others: top-dose activity, negative = inhibition, usual class: inhibitors | P10636; also: nearly all actives have a fitted effect of over 55% in size
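Recombinant K18 P301L […], labeled with Alexa 594 at 0.24 uM over 15 uM unlabeled; heparin inducer 20 uM final; 37 C, 6 hr; FP endpoint.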
Numbers without * were called inactive; [ ] = remark or other dose. Calls follow the shape of the dose curve; as a rule, active = well fitted curve in the direction sought with a large enough effect; inconclusive = small, poorly fitted or top-dose-only effect, or another doubt; inactive = no such curve, though single readings can be large; an effect the other way counts as inactive or inconclusive. % is scaled to controls: 0 for no effect and ±100 for the full control effect; potency is read from the fitted curve at half-maximal effect.

CC[C@@H](CO)NC(=O)[C@H]1C=C2c3cccc4c3c(cn4C)C[C@H]2N(C)C1 was read as Tau ThT inhib inconclusive, Tau fluor cs -24%, NPSR antagonist inconclusive, KinaseGlo FLuc -4% and Tau fibril FP -1%.
Screening N#CC1=C(N)Oc2c(c(=O)oc3ccccc23)C1c1ccc([N+](=O)[O-])o1 (configuration not stated) returned Tau ThT inhib 10µM*, Tau fluor cs -27%, NPSR antagonist -12%, KinaseGlo FLuc 0% and Tau fibril FP inconclusive.
CCOc1ccc(C(=O)Nc2cc(NC(=O)c3ccco3)ccc2OC)cc1Br was read as Tau ThT inhib inconclusive, Tau fluor cs -28% and Tau fibril FP -6%.
For Oc1cccc2nc3ccccc3nc12 the results were Tau ThT inhib 16µM*, Tau fluor cs -21%, NPSR antagonist inconclusive and Tau fibril FP -11%.
`N#CC(C#N)=NNc1cccc(Cl)c1` gave Tau ThT inhib 4.5µM*, Tau fluor cs inconclusive, KinaseGlo FLuc 2% and Tau fibril FP inconclusive.
`O=CC(Br)P(=O)(N1CCOCC1)N1CCOCC1` (configuration not stated) gave Tau ThT inhib 10µM*, Tau fluor cs inconclusive, NPSR antagonist 38% and Tau fibril FP 25µM*.
CC1=NN(c2ccccc2)C(=O)C1/C=C1/C(=O)NC(=O)N(c2cccc(C)c2)C1=O (configuration not stated) was read as Tau ThT inhib inconclusive, Tau fluor cs -20%, NPSR antagonist -10%[46.1 µM], KinaseGlo FLuc -3% and Tau fibril FP -2%.
For CC(C)(C)C(=O)CP(=O)(O)O the results were KinaseGlo FLuc 1%[7.66 µM].
CCOc1ccc(CCNC(=O)c2ccc(-n3c(C)cc4c3CCCC4)cc2)cc1OCC was read as Tau ThT inhib inconclusive, Tau fluor cs -16% and Tau fibril FP -12%.
`O=c1[nH]c(=S)[nH]c(O)c1N=Nc1ccc(-c2ccccc2)cc1[N+](=O)[O-]` gave Tau ThT inhib 4µM*, Tau fluor cs inconclusive, NPSR antagonist -22%, KinaseGlo FLuc -3% and Tau fibril FP -11%.
Screening CN1C(=O)NC(=O)/C(=C/c2ccc([N+](=O)[O-])s2)C1=O returned Tau fluor cs inconclusive, NPSR antagonist -36% and Tau fibril FP 28µM*.
For CC(CN)CC(=O)O (configuration not stated) the results were Tau ThT inhib -3%, Tau fluor cs -6% and Tau fibril FP -16%.
`N/C(=N\N=C/c1ccc(-c2ccc(O)c(C(=O)O)c2)o1)N[N+](=O)[O-]` gave Tau ThT inhib 4.5µM*, Tau fluor cs inconclusive, NPSR antagonist -16%[46.1 µM], KinaseGlo FLuc -16% and Tau fibril FP -4%.
For CC[C@@]1(O)CC(O)c2c(cc3c(c2O)C(=O)c2c(O)ccc(O)c2C3=O)C1C(=O)OC (some centres not stated) the results were Tau ThT inhib 7.9µM*, Tau fluor cs -27%, KinaseGlo FLuc -3% and Tau fibril FP -14%.
`C[C@@H](O)CN(CCN(C[C@@H](C)O)C[C@@H](C)O)C[C@@H](C)O.O=[N+]([O-])O.[Cu]` gave KinaseGlo FLuc -1%[7.66 µM].
For CN1C[C@H](C(=O)N[C@]2(C)O[C@@]3(O)C4CCCN4C(=O)[C@H](Cc4ccccc4)N3C2=O)C[C@@H]2c3cccc4[nH]cc(c34)C[C@H]21 (some centres not stated) the results were Tau ThT inhib inconclusive, Tau fluor cs 13µM*[quencher], NPSR antagonist inconclusive, KinaseGlo FLuc -9% and Tau fibril FP 4%.
For CC[C@@]1(O)C(=O)OCc2c1cc1n(c2=O)-c2cc3ccccc3nc2C1 the results were Tau ThT inhib -5%, Tau fluor cs 2%, KinaseGlo FLuc 1%[39.9 µM] and Tau fibril FP 2%.
Cc1cccc(N2C(=O)NC(=O)/C(=C/c3cc4c(cc3[N+](=O)[O-])OCO4)C2=O)c1 was read as Tau ThT inhib inconclusive, Tau fluor cs -6%, NPSR antagonist -24%, KinaseGlo FLuc -3% and Tau fibril FP 2%.
C/C=C(\C)C(=O)OC1C(C)=C2C(C1OC(=O)CCCCC)C(C)(OC(C)=O)CC(OC(=O)CCC)C1(O)C2OC(=O)C1(C)O (configuration not stated) was read as Tau ThT inhib inconclusive, Tau fluor cs -18%, NPSR antagonist 4µM* and Tau fibril FP 5%.
Screening O=C(CSc1nc(-c2cccs2)nc2cc(=O)[nH]n12)Nc1ccc(F)cc1 returned Tau ThT inhib inconclusive, Tau fluor cs -5% and Tau fibril FP -3%.
Screening CCc1ccc(Nc2nc3c(S(=O)(=O)c4ccc(C)cc4)nnn3c3ccsc23)cc1 returned Tau ThT inhib 11%, Tau fluor cs -29% and Tau fibril FP inconclusive.
For O=c1[nH]c(=S)[nH]c(O)c1N=Nc1ccc2c(c1)OCO2 the results were Tau ThT inhib 4µM*, Tau fluor cs -11%, NPSR antagonist -34%, KinaseGlo FLuc inconclusive and Tau fibril FP 8%.
Screening O=C(N=Nc1c(O)[nH]c(=O)[nH]c1=O)C1COc2ccccc2O1 (configuration not stated) returned Tau ThT inhib 28µM*, Tau fluor cs -11%, NPSR antagonist 14%, KinaseGlo FLuc -2% and Tau fibril FP inconclusive.
Screening O=C(O)c1cc[c]([Hg][S]c2ncnc3nc[nH]c23)cc1 returned KinaseGlo FLuc 0%[7.66 µM].
For COc1cccc(-n2c(=S)[nH]c3ccccc3c2=O)c1 the results were Tau ThT inhib 0%, Tau fluor cs 5%, NPSR antagonist -3%, KinaseGlo FLuc 6% and Tau fibril FP 2%.
Cc1ccc(N=Nc2cc(C)ccc2N)cc1 was read as Tau ThT inhib 11µM*, Tau fluor cs 18µM*[quencher], NPSR antagonist -2% and Tau fibril FP 18%.
`CC(C)c1ccc(NC(=O)c2ccc(F)c(S(=O)(=O)N3CCc4ccccc4C3)c2)cc1` gave Tau ThT inhib -6%, Tau fluor cs -23% and Tau fibril FP inconclusive.
For CC1=CC(=O)c2c(O)cccc2C1=O the results were Tau ThT inhib 2.5µM*, Tau fluor cs 2.2µM*[quencher], KinaseGlo FLuc -1% and Tau fibril FP 3.2µM*.
Screening C[C@@H]1O[C@H](C[N+](C)(C)C)C[C@@H]1O returned Tau ThT inhib -8%, Tau fluor cs -7% and Tau fibril FP -8%.
